A short description of test [1]: NCI Yeast Anticancer Drug Screen. Data for the rad50 strain (AID 155).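 Note: 0% = growth of vehicle-only cultures of the same strain.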 Conditions: S. cerevisiae rad50 strain growth inhibition, stronger effect = higher value. The procedure, abridged:
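Relative growth inhibition (compound vs vehicle) was measured in yeast with a defined repair-gene alteration.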

Test [2] can be described thus: NCI Yeast Anticancer Drug Screen. Data for the mec2-1 strain (AID 157). Conditions: S. cerevisiae mec2-1 strain, stronger effect = higher value. A digest of the protocol:
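Compounds were applied to mec2-1 yeast cells. Their growth was then compared with that of vehicle-treated cultures to give growth inhibition.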

The nature of test [3]: NCI Yeast Anticancer Drug Screen. Data for the sgs1 mgt1 strain (AID 161).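 Note: 0% = growth of cultures given vehicle only.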 Conditions: S. cerevisiae sgs1 mgt1 strain, stronger effect = higher value. A digest of the protocol: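 Percent growth inhibition was derived by comparing compound-exposed mutant yeast with vehicle-exposed cultures. The strain carries alterations in DNA damage repair.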
Test [4] is described as follows: NCI Yeast Anticancer Drug Screen. Data for the cln2 rad14 strain (AID 165).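 Note: 0% = growth equal to vehicle treated cultures.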 Conditions: S. cerevisiae cln2 rad14 strain, stronger effect = higher value. The procedure, abridged:
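Strain: cln2 rad14 yeast, altered in cell cycle control and DNA damage repair. Read-out: growth inhibition vs vehicle.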

A short description of test [5]: NCI Yeast Anticancer Drug Screen. Data for the bub3 strain (AID 167). Conditions: S. cerevisiae bub3 mutant strain, stronger effect = higher value. A digest of the protocol: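 Screening used yeast with an engineered genetic alteration affecting cell cycle control. Compound-exposed cultures were compared with vehicle cultures, and reduced growth was taken as inhibition.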
A short description of test [6]: NCI Yeast Anticancer Drug Screen. Data for the mlh1 rad18 strain (AID 175). The note with it: S. cerevisiae mlh1 rad18 strain growth inhibition, stronger effect = higher value. A digest of the protocol:
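A repair-deficient yeast strain is exposed to test compound, and growth is scored relative to vehicle-treated controls.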

Setting [7] is: at 5.0 µM (retest, dose inferred, filed as 0.5).
Where [8] appears, read: at 50.0 µM (retest, dose inferred, filed as 5.0).

Each structure is given as a SMILES string. Compounds without any hit were thinned out: in the full panel of roughly 79,000, 15% have a hit. Values without a mark were called inactive. Active and inactive are the calls of the source. Cut-off read from the data, not from the text of the source: active = growth inhibition above about 70%; inactive = the rest.

For `CC(C)(Oc1ccc(-c2cccc3ccccc23)cc1)C(=O)O`, the growth inhibition is 9% in test [1] (setting [7]); 42% in test [1] (setting [8]); 58.3% in test [1] (at 50.0 µM); 5% in test [2] (setting [7]); 51% in test [2] (setting [8]); 13.7% in test [2] (at 50.0 µM). Further, the growth inhibition in test [3] (setting [7]) is 6%; in test [3] (setting [8]), 49%; in test [3] (at 50.0 µM) it was 29.4%; in test [4] (setting [7]), -6%; in test [4] (setting [8]), 54%; in test [4] (at 50.0 µM), 70.5% (active). For the same compound, the growth inhibition is 13% in test [5] (setting [7]); 54% in test [5] (setting [8]); 67.8% in test [5] (at 50.0 µM); -6% in test [6] (setting [7]); 49% in test [6] (setting [8]); 28.8% in test [6] (at 50.0 µM).

In the case of `Cc1sc(N=Nc2c(O)[nH]c3ccccc23)nc1-c1ccccc1`, the growth inhibition in test [1] (setting [7]) was 20%; in test [1] (setting [8]), 31%; in test [1] (at 50.0 µM) it was -2%; in test [2] (setting [7]), 16%; in test [2] (setting [8]), 27%; in test [2] (at 50.0 µM) it was -2.15%. Also, the growth inhibition was 17% in test [3] (setting [7]); 30% in test [3] (setting [8]); 19.9% in test [3] (at 50.0 µM); 14% in test [4] (setting [7]); 19% in test [4] (setting [8]); 13.7% in test [4] (at 50.0 µM). The growth inhibition in test [5] (setting [7]) was 24%; in test [5] (setting [8]), 60%; in test [5] (at 50.0 µM), -20.1%; in test [6] (setting [7]), 11%; in test [6] (setting [8]) it was 39%; in test [6] (at 50.0 µM), -26.4%.

Turning to `Cc1cc(NCCCCCCCCNc2cc(C)nc3cc(N(C)C)ccc23)c2ccc(N(C)C)cc2n1`, the growth inhibition in test [1] (setting [7]) is 18%; in test [1] (setting [8]), 95% (active); in test [1] (at 50.0 µM) it was 84.9% (active); in test [2] (setting [7]), 18%; in test [2] (setting [8]) it was 97% (active); in test [2] (at 50.0 µM), 90.5% (active). The growth inhibition in test [3] (setting [7]) was 53%; in test [3] (setting [8]), 97% (active); in test [3] (at 50.0 µM) it was 26.5%; in test [4] (setting [7]) it was 24%; in test [4] (setting [8]) it was 97% (active); in test [4] (at 50.0 µM) it was 18.4%. Further, the growth inhibition in test [5] (setting [7]) was 57%; in test [5] (setting [8]) it was 97% (active); in test [5] (at 50.0 µM) it was 32.1%; in test [6] (setting [7]), 17%; in test [6] (setting [8]) it was 96% (active); in test [6] (at 50.0 µM), -17.5%.

Regarding `CC(C)c1ccc2c(c1)CCC1C(C)(C(=O)O)CCCC21C` (stereo not given), the growth inhibition in test [1] (setting [7]) was 11%; in test [1] (setting [8]) it was 97% (active); in test [1] (at 50.0 µM), 95.1% (active); in test [2] (setting [7]) it was 8%; in test [2] (setting [8]) it was 97% (active); in test [2] (at 50.0 µM), 98.3% (active). Moreover, the growth inhibition in test [3] (setting [7]) is 16%; in test [3] (setting [8]), -15%; in test [3] (at 50.0 µM) it was 98% (active); in test [4] (setting [7]), 8%; in test [4] (setting [8]), 98% (active); in test [4] (at 50.0 µM), 96.9% (active). Moreover, the growth inhibition in test [5] (setting [7]) was -9%; in test [5] (setting [8]) it was 97% (active); in test [5] (at 50.0 µM), 97.8% (active); in test [6] (setting [7]) it was 16%; in test [6] (setting [8]) it was 97% (active); in test [6] (at 50.0 µM), 97.5% (active).

`O=C(O)c1ccccc1C(=O)c1ccc2c(c1)Cc1ccccc1-2`: the growth inhibition is -5% in test [1] (setting [7]); 9% in test [1] (setting [8]); 68.6% in test [1] (at 50.0 µM); -3% in test [2] (setting [7]); 4% in test [2] (setting [8]); 41.3% in test [2] (at 50.0 µM). Besides, the growth inhibition in test [3] (setting [7]) was -4%; in test [3] (setting [8]), 7%; in test [3] (at 50.0 µM) it was 44.9%; in test [4] (setting [7]) it was -28%; in test [4] (setting [8]), 31%; in test [4] (at 50.0 µM), 74.8% (active). Moreover, the growth inhibition in test [5] (setting [7]) is 4%; in test [5] (setting [8]), 5%; in test [5] (at 50.0 µM), 42.8%; in test [6] (setting [7]), 3%; in test [6] (setting [8]), 26%; in test [6] (at 50.0 µM), 76% (active).

Regarding `Cc1cc(=O)[nH]c2cc3oc4ccccc4c3cc12`, the growth inhibition in test [1] (setting [7]) was 30%; in test [1] (setting [8]) it was 94% (active); in test [1] (at 50.0 µM), 95.2% (active); in test [2] (setting [7]), -5%; in test [2] (setting [8]), 39%; in test [2] (at 50.0 µM), 32.4%. Also, the growth inhibition was 11% in test [3] (setting [7]); 40% in test [3] (setting [8]); 17.6% in test [3] (at 50.0 µM); 9% in test [4] (setting [7]); 36% in test [4] (setting [8]); 68.1% in test [4] (at 50.0 µM). The growth inhibition in test [5] (setting [7]) was -13%; in test [5] (setting [8]), 45%; in test [5] (at 50.0 µM) it was 81% (active); in test [6] (setting [7]), 23%; in test [6] (setting [8]), 80% (active); in test [6] (at 50.0 µM) it was 78.9% (active).

On to `CC(=O)C1C(=O)C=C(C)OC1=O` (stereo not given), for which the growth inhibition was 4% in test [1] (setting [7]); 21% in test [1] (setting [8]); 40.5% in test [1] (at 50.0 µM); 8% in test [2] (setting [7]); 18% in test [2] (setting [8]); 29.1% in test [2] (at 50.0 µM). In addition, the growth inhibition was 1% in test [3] (setting [7]); 18% in test [3] (setting [8]); -0.75% in test [3] (at 50.0 µM); 7% in test [4] (setting [7]); 13% in test [4] (setting [8]); 3.7% in test [4] (at 50.0 µM). The growth inhibition in test [5] (setting [7]) was 0%; in test [5] (setting [8]), 2%; in test [5] (at 50.0 µM) it was 28.9%; in test [6] (setting [7]), 4%; in test [6] (setting [8]), 23%; in test [6] (at 50.0 µM) it was 70.7% (active).

On to `Fc1ccc2c(c1)Nc1cc(F)cc(F)c1S2`, for which the growth inhibition is -4% in test [1] (setting [7]); 54% in test [1] (setting [8]); 2.7% in test [1] (at 50.0 µM); -5% in test [2] (setting [7]); 12% in test [2] (setting [8]); -2% in test [2] (at 50.0 µM). The growth inhibition was -4% in test [3] (setting [7]); 36% in test [3] (setting [8]); 65.7% in test [3] (at 50.0 µM); 0% in test [4] (setting [7]); 1% in test [4] (setting [8]); 2.75% in test [4] (at 50.0 µM). Moreover, the growth inhibition is -3% in test [5] (setting [7]); 5% in test [5] (setting [8]); 40.8% in test [5] (at 50.0 µM); -6% in test [6] (setting [7]); 48% in test [6] (setting [8]); 21.5% in test [6] (at 50.0 µM).

Consider `C[C@]12CC[C@H](O)CC1=CC[C@@H]1C2CC[C@]2(C)C(=O)N(N)C(=O)CC12` (stereo not given in full), for which the growth inhibition is 7% in test [1] (setting [7]); 92% (active) in test [1] (setting [8]); 83.7% (active) in test [1] (at 50.0 µM); -24% in test [2] (setting [7]); 91% (active) in test [2] (setting [8]); 88.3% (active) in test [2] (at 50.0 µM). The growth inhibition is 16% in test [3] (setting [7]); 93% (active) in test [3] (setting [8]); 87.8% (active) in test [3] (at 50.0 µM); 2% in test [4] (setting [7]); 92% (active) in test [4] (setting [8]); 88.4% (active) in test [4] (at 50.0 µM). The growth inhibition in test [5] (setting [7]) is 16%; in test [5] (setting [8]), 93% (active); in test [5] (at 50.0 µM), 86.7% (active); in test [6] (setting [7]), -11%; in test [6] (setting [8]) it was 91% (active); in test [6] (at 50.0 µM), 84.4% (active).

As for `CC[C@H]1CN2CCc3cc(OC)c(OC)cc3[C@@H]2C[C@@H]1C[C@H]1NCCc2cc(OC)c(OC)cc21`, the growth inhibition in test [1] (setting [7]) is 0%; in test [1] (setting [8]) it was 12%; in test [1] (at 50.0 µM), -7.4%; in test [2] (setting [7]), -10%; in test [2] (setting [8]) it was -2%; in test [2] (at 50.0 µM), -4.65%. For the same compound, the growth inhibition in test [3] (setting [7]) is 1%; in test [3] (setting [8]), 3%; in test [3] (at 50.0 µM), 4%; in test [4] (setting [7]), 1%; in test [4] (setting [8]) it was 17%; in test [4] (at 50.0 µM), 7.5%. Further, the growth inhibition in test [5] (setting [7]) is 3%; in test [5] (setting [8]), 0%; in test [5] (at 50.0 µM), 2.55%; in test [6] (setting [7]), 1%; in test [6] (setting [8]), 3%; in test [6] (at 50.0 µM), 8.25%.
